SW480 rerep = induces DNA re-replication in SW480 colon adenocarcinoma cells. AID 624297. Potency, µM (titrated, usually from 46.1 µM), without a hit: top-dose re-replication activation, usual class: activators. SW480 DNA re-replication, Hoechst DNA content imaging, 48 h. 1.8% of 340,000 active; also: % of control where 0% means no effect; nearly all actives have a fitted effect of over 55% in size
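Quantitative HTS format with DMSO vehicle controls; 48 hr drug incubation at 37 C, then 40 min Hoechst staining and scanning imager measurement at 405 nm excitation.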
MCF10A rereplic = DNA re-replication induction in MCF 10a cells | MCF 10A DNA re-replication, Hoechst nuclear intensity, 48 h | Potency, µM (doses to about 46.1 µM), for inactives: at the highest dose activity, positive = re-replication, most hits filed as activators | 2.9% of 350,000 active; also: % of control where 0% means no effect; nearly all actives have a fitted effect of over 50% in size
VP16 counter = counter-screen for ROR gamma inhibitors: Gal4-VP16 reporter | Potency, µM (doses to about 53.6 µM), without a hit: top-dose activity, negative = inhibition, actives largely listed as inhibitors | Drosophila S2 Gal4-VP16 UAS-luciferase, luminescence, 20 h | 3.5% of 310,000 active | AID 2546;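 also: Gal4-VP16 expression switched on by copper sulfate through the metallothionein promoter; % is scaled to controls: 0 for no effect and ±100 for the full control effect; nearly all actives have a fitted effect of over 50% in size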
RORg inh = inhibitors of mouse ROR gamma transcriptional activity; Drosophila S2 Gal4-RORgamma UAS-luciferase reporter, 20 h; Potency, µM (series often up to 53.6 µM), inactives show at the highest dose activity change, negative = inhibition, most hits filed as inhibitors; 5.4% of 310,000 active; also: % is scaled to controls: 0 for no effect and ±100 for the full control effect; nearly all actives have a fitted effect of over 60% in size
Target sequence (P51450 whole entry, looked up, the tested form may be a part): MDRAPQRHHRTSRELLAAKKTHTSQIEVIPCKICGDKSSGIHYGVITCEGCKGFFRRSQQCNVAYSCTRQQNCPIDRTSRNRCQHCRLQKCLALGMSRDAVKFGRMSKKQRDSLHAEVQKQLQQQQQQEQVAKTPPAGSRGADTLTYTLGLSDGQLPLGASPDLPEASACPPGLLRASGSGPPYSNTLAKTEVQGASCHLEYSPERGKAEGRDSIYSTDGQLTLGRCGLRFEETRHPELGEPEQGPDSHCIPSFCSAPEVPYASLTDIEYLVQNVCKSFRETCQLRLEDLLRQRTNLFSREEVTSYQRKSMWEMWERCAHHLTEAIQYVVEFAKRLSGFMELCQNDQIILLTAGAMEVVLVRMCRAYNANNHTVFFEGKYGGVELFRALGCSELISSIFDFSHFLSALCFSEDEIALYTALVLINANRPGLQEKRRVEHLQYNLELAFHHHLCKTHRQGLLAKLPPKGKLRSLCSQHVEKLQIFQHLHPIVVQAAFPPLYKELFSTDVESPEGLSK
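Using a luciferase readout, inhibitors were identified by reduced reporter activity in Drosophila cells coexpressing a copper-inducible Gal4–ROR gamma fusion and UAS-driven Photinus luciferase, incubated 20 hr after 700 uM copper sulfate.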
ELG1 DNA repair = ELG1-dependent DNA repair inhibition; 2.3% of 330,000 active; Potency, µM (highest dose often 46.1 µM), for inactives: at the highest dose activity change, negative = inhibition, usual class: inhibitors; HEK293T ELG1-luciferase reporter, luminescence, 16 h; DNA damage induced by 5-fluorouridine; also: % is scaled to controls: 0 for no effect and ±100 for the full control effect; nearly all actives have a fitted effect of over 55% in size
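Reporter activity after DNA damage by 5-fluorouridine is monitored. Compound-treated cells incubate 16 hr at 37 °C, then ONE-Glo is added for 30 min before luminescence reading.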
Starred values were filed as active, the others as inactive; [ ] = another dose, or the depositor's remark. Only some compounds are listed: those with a hit (about 10% of all), similar ones and a draw of the others. Calls follow the shape of the dose curve; as a rule, active = well fitted curve in the direction sought with a large enough effect; inconclusive = small, poorly fitted or top-dose-only effect, or another doubt; inactive = no such curve, though single readings can be large; an effect the other way counts as inactive or inconclusive. Potency is read from the fitted curve at half-maximal effect.

How did COc1ccc(NC(=S)N2CCC(Cc3ccccc3)CC2)cc1 do in these assays?
SW480 rerep: -2%; MCF10A rereplic: 7%; VP16 counter: inconclusive; RORg inh: 8.9µM*; ELG1 DNA repair: inconclusive

What do the screens show for `CCn1c(C)nc2cc(C(=O)N/N=C(\C)c3ccccc3O)ccc21`?
SW480 rerep: -2%; MCF10A rereplic: 3%; VP16 counter: 0.63µM*; RORg inh: 0.63µM*; ELG1 DNA repair: inconclusive

What do the screens show for `N/C(=N\OC(=O)COc1ccc(Br)cc1Cl)c1ccccn1`?
SW480 rerep: 1%; MCF10A rereplic: 13%; VP16 counter: inconclusive; RORg inh: inconclusive; ELG1 DNA repair: inconclusive

What do the screens show for `Cc1ccc(NC(=O)c2cncc(Br)c2)nc1`?
SW480 rerep: 16%; MCF10A rereplic: inconclusive; VP16 counter: -11%; RORg inh: -27%; ELG1 DNA repair: inconclusive

Results for O=C(Nc1nc2c(F)cc(F)cc2s1)c1ccccn1 ?
SW480 rerep: 2%; MCF10A rereplic: 3%; VP16 counter: 2µM*; RORg inh: 0.22µM*; ELG1 DNA repair: inconclusive

Results for Cc1cc(=O)[nH]c(SCc2ccc(Cl)cc2Cl)n1 ?
SW480 rerep: 12%; MCF10A rereplic: -3%; VP16 counter: 3%; RORg inh: -21%; ELG1 DNA repair: inconclusive

Results for COC(=O)c1sc2nc(-c3ccccc3)c3c(c2c1N)CCCC3 ?
SW480 rerep: inconclusive; MCF10A rereplic: inconclusive; VP16 counter: 0%; RORg inh: -35%; ELG1 DNA repair: -9%

What do the screens show for `O=C(O)c1ccc(-c2nc(-c3ccccc3)c(-c3ccccc3)[nH]2)cc1`?
SW480 rerep: -7%; MCF10A rereplic: 16µM*; VP16 counter: -11%; RORg inh: 29%; ELG1 DNA repair: -3%

Results for COc1ccc(C(=O)CSC#N)cc1OC ?
SW480 rerep: inconclusive; MCF10A rereplic: inconclusive; VP16 counter: inconclusive; RORg inh: 16µM*; ELG1 DNA repair: inconclusive

Results for CCSc1nnc(NC(=O)c2ccccn2)s1 ?
SW480 rerep: inconclusive; MCF10A rereplic: 1%; VP16 counter: 3.2µM*; RORg inh: 2µM*; ELG1 DNA repair: inconclusive

Results for Cc1ccc(C)c(NC(=S)N(C)CCO)c1 ?
SW480 rerep: -1%; MCF10A rereplic: 4%; VP16 counter: -8%; RORg inh: -5%; ELG1 DNA repair: 7%

How did Oc1ccccc1/C=N/NC(=S)NC1CC2CCC1C2 (centres undefined) do in these assays?
SW480 rerep: 3%; MCF10A rereplic: 22%; VP16 counter: 10µM*; RORg inh: 6.3µM*; ELG1 DNA repair: inconclusive

What do the screens show for `CC(C)(C)c1cc(CCC(=O)N2CCC2)cc(C(C)(C)C)c1O`?
SW480 rerep: -1%; MCF10A rereplic: 1%; VP16 counter: -97%; RORg inh: 13µM*; ELG1 DNA repair: 1%

Results for Cc1ccc(Nc2nc(N)nc(-c3oc4ccccc4c3C)n2)cc1 ?
SW480 rerep: inconclusive; MCF10A rereplic: inconclusive; VP16 counter: -23%; RORg inh: -9%; ELG1 DNA repair: inconclusive

How did COc1ccccc1NC(=S)NC1CCCC1 do in these assays?
SW480 rerep: 3%; MCF10A rereplic: 3%

What do the screens show for `COc1ccc(NC(=O)CC2C(=O)N(c3ccc(OC)cc3)C(=S)N2NC(=O)c2cccc(F)c2)cc1` (centres undefined)?
SW480 rerep: -5%; MCF10A rereplic: inconclusive; VP16 counter: inconclusive; RORg inh: 13µM*; ELG1 DNA repair: -4%

Results for CCOc1ccccc1CNc1ncnc2ccc(-c3c(C)noc3C)cc12 ?
SW480 rerep: -2%; MCF10A rereplic: inconclusive; VP16 counter: inconclusive; RORg inh: 40µM*; ELG1 DNA repair: 29%

What do the screens show for `O=[N+]([O-])c1ccc(N=Nc2ncc[nH]2)cc1`?
SW480 rerep: inconclusive; MCF10A rereplic: inconclusive; VP16 counter: 6.3µM*; RORg inh: 7.1µM*; ELG1 DNA repair: inconclusive

Results for CCCCNC(=O)CCC(=O)Nc1ccc2nc(N3CCC(C)CC3)cc(C)c2c1 ?
SW480 rerep: inconclusive; MCF10A rereplic: 21µM*; VP16 counter: -2%; RORg inh: 21%; ELG1 DNA repair: inconclusive

What do the screens show for `Cn1c(SCC(=O)NC(=O)Cc2ccccc2)nnc1-c1ccc(F)cc1`?
SW480 rerep: -17%; MCF10A rereplic: -14%; ELG1 DNA repair: 3%

How did COc1cccc(-c2csc(N3CCN(C(=S)Nc4ccccc4Cl)CC3)n2)c1 do in these assays?
SW480 rerep: 0%; MCF10A rereplic: -3%; VP16 counter: inconclusive; RORg inh: 11µM*; ELG1 DNA repair: 3%

Results for CCN(CC(=O)Nc1ccc(C(=O)Nc2ccc(OC)cc2)cc1)Cc1nc2ccccc2c(=O)[nH]1 ?
SW480 rerep: -19%; MCF10A rereplic: -3%; VP16 counter: inconclusive; RORg inh: 3.2µM*; ELG1 DNA repair: 6.5µM*

What do the screens show for `CCOC(=O)c1cc(C(=O)NN)c(=O)[nH]c1C`?
SW480 rerep: -41%; MCF10A rereplic: 0%; VP16 counter: -12%; RORg inh: 7%; ELG1 DNA repair: 26%

Results for COc1cc2c(cc1OC)C(c1cccc(C)c1)CC(=O)N2 (centres undefined) ?
SW480 rerep: 4.1µM*; MCF10A rereplic: -6%; VP16 counter: -10%; RORg inh: 17%; ELG1 DNA repair: 7%

Results for CC(C)(C)c1cc(C(=O)N/N=C/c2ccc(O)cc2)n(-c2ccccc2)n1 ?
SW480 rerep: -6%; MCF10A rereplic: 25%; VP16 counter: 8%; RORg inh: inconclusive; ELG1 DNA repair: -6%

How did Cc1ccc(CNC(=O)/C=C/c2cccs2)cc1 do in these assays?
SW480 rerep: -2%; MCF10A rereplic: 3%; VP16 counter: 12%; RORg inh: 21%; ELG1 DNA repair: inconclusive

How did COc1ccc(OC)c(NC(=O)CSc2nncc(=O)n2N)c1 do in these assays?
SW480 rerep: -1%; MCF10A rereplic: 4%; VP16 counter: 0%; RORg inh: -11%; ELG1 DNA repair: -5%

Results for CCOc1ccc(C(=O)COC(=O)c2c(-c3ccccc3)noc2C)cc1 ?
SW480 rerep: inconclusive; MCF10A rereplic: 6.5µM*; ELG1 DNA repair: -25%

What do the screens show for `CC1(C)C=Cc2c(cc3occ(-c4ccc5c(c4)OCO5)c(=O)c3c2O)O1`?
VP16 counter: -13%; RORg inh: 0%

Results for COc1ccc(/C=N/NC(=O)c2[nH]nc3c2CCc2ccccc2-3)cc1OC ?
SW480 rerep: inconclusive; MCF10A rereplic: 5.2µM*; VP16 counter: -6%; RORg inh: inconclusive; ELG1 DNA repair: -3%

What do the screens show for `O=S(=O)(Cc1cccc(F)c1)c1c[nH]c2ccccc12`?
SW480 rerep: inconclusive; MCF10A rereplic: 13%; VP16 counter: 10%; RORg inh: 19%; ELG1 DNA repair: 10%

Source: PubChem (National Center for Advancing Translational Sciences (NCATS))
